Several values for one entry are separate records, joined by “and”; a condition that tells them apart may be missing. Equal values may be shown once. This is part of a sample that, as a whole, favours compounds with a hit. Of some 79,000 tested, about 15% had one in any assay. Rule as the data show it: active = growth inhibition above about 70%; inactive = the rest.
Tests used:
[1] = NCI Yeast Anticancer Drug Screen. Data for the rad50 strain (AID 155);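 also: 0% = growth of vehicle-only cultures of the same strain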; conditions: S. cerevisiae rad50 strain growth inhibition; at 50.0 µM; active compounds read high
Method in brief: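 Growth of the mutant yeast was measured after compound exposure and referenced to vehicle-treated cultures.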

[2] = NCI Yeast Anticancer Drug Screen. Data for the mec2-1 strain (AID 157); conditions: S. cerevisiae mec2-1 strain, at 50.0 µM, active compounds read high
Method in brief: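 Compounds were applied to mec2-1 yeast cells. Their growth was then compared with that of vehicle-treated cultures to give growth inhibition.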

[3] = NCI Yeast Anticancer Drug Screen. Data for the sgs1 mgt1 strain (AID 161);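 also: 0% = growth of cultures given vehicle only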; conditions: S. cerevisiae sgs1 mgt1 strain, at 50.0 µM, active compounds read high
Method in brief: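 Compounds are added to genetically altered yeast, and growth is compared with cultures given vehicle alone to give percent inhibition.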

[4] = NCI Yeast Anticancer Drug Screen. Data for the cln2 rad14 strain (AID 165);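 also: 0% = growth equal to vehicle treated cultures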; conditions: S. cerevisiae cln2 rad14 strain, at 50.0 µM, active compounds read high
Method in brief: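 Strain: cln2 rad14 yeast, altered in cell cycle control and DNA damage repair. Read-out: growth inhibition vs vehicle.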

[5] = NCI Yeast Anticancer Drug Screen. Data for the bub3 strain (AID 167); conditions: S. cerevisiae bub3 mutant strain, at 50.0 µM, active compounds read high
Method in brief: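 Whole-cell yeast assay. The mutant strain was incubated with compounds, and growth inhibition was determined by comparison with vehicle-treated cells.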

[6] = NCI Yeast Anticancer Drug Screen. Data for the mlh1 rad18 strain (AID 175); conditions: S. cerevisiae mlh1 rad18 strain growth inhibition; at 50.0 µM; active compounds read high
Method in brief: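 A repair-deficient yeast strain is exposed to test compound, and growth is scored relative to vehicle-treated controls.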

Measured: growth inhibition

C1CC[N-]CC1.CC(=N\O)/C(C)=N/O.CC(=N\O)/C(C)=N/O.C[CH-]C(C)O.[Co+2]
inactive: [1] -2% | [2] -7.15% | [3] 36.3% | [4] 8.2% | [5] -13.1% | [6] 39.9%

CC1(C(N)Cc2c[nH]c3ccccc23)OCCO1 (stereo not given)
inactive: [1] -7.7% | [2] -0.1% | [3] -28.6% | [4] -6.55% | [5] -0.25% | [6] 4.1%

CN1C(=O)NC(C)(c2cccc(N(CCCl)CCCl)c2)C1=O (stereo not given)
inactive: [1] 5.5% | [2] 24.2% | [3] 10.8% | [4] 8.2% | [5] -13.9% | [6] 27.6%

c1c[nH]c(Cc2ncc(Cc3cnc[nH]3)[nH]2)n1
inactive: [1] 4.4% | [2] -20.6% | [3] -9.55% | [4] 21.8% | [5] -13% | [6] -9.6%

O=c1[nH]cc(CCl)c(=O)[nH]1
inactive: [1] 3.2% | [2] -17.2% | [3] 6.3% | [4] 25.9% | [5] 4.85% | [6] -0.15%

C[N+]1(C)CCN(c2ccccc2)CC1
inactive: [1] 18.9% | [2] -29.6% | [3] -12.5% | [4] 14.2% | [5] -8.9% | [6] -5.35%

N[C@H](Cc1ccc2oc3cc(=O)c4ccccc4c-3nc2c1)C(=O)O
inactive: [1] 20.8% | [2] 33.4% | [3] 24.7% | [4] 15.1% | [5] 35.5% | [6] 39.2%

CCCCCCCCCC[As](=O)(O)O
inactive: [1] 41.8% | [2] 22.2% | [3] 8.6% | [4] 21.9% | [5] 18.9% | [6] 16.9%

CCOP1(=S)NNP(=S)(OCC)NN1 (stereo not given)
inactive: [1] -2.75% | [2] -11.5% | [3] -3.75% | [4] 18.4% | [5] 10.2% | [6] 8.85%

CC[n+]1c(C)n(-c2ccccc2)c(=O)c2ccccc21
inactive: [1] -0.3% | [2] -6.85% | [3] 4.75% | [4] 18.2% | [5] -10.9% | [6] 6.25%

CC[As](=O)(O)c1ccc(I)cc1
inactive: [1] 3.6% | [2] -8.4% | [3] -1.95% | [4] -11.8% | [5] 12.8% | [6] 5.95%

O=P(O)(O)C(O)c1ccncc1 (stereo not given)
inactive: [1] -28% | [2] -14.9% | [3] -15.8% | [4] -23.1% | [5] -22.6% | [6] -21.9%

O=Cc1ccccc1O.[Pr]
inactive: [1] 29.1% | [2] -24.4% | [3] 37% | [4] 8.4% | [5] 24.4% | [6] 28.6%

O=NN(CCF)C(=O)NCCO
inactive: [1] 1.9% | [2] -7.3% | [3] 7.75% | [4] 12.4% | [5] 1.75% | [6] -32.2%

O=CC(O)C(O)C(O)C(O)COP(=O)(O)Cc1ccccc1 (stereo not given)
inactive: [1] -44.9% and 4.75% | [2] -12.2% and -25.2% | [3] -62% and -32.6% | [4] -25.3% and 28.1% | [5] -10.2% and -9.4% | [6] -48% and 7.55%

Oc1c(Cl)cc(Cl)cc1C1N(Cc2ccc(N(CCCl)CCCl)cc2)CCCN1Cc1ccc(N(CCCl)CCCl)cc1
inactive: [1] 8.75% | [2] 17.2% | [3] 23.4% | [4] -3.25% | [5] 3.7% | [6] 41.5%

O=S(=O)(c1ccccc1)N1CN2CCN(C2)C1
inactive: [1] 17.6% | [2] 7.2% | [3] 31.6% | [4] 2.65% | [5] 5.5% | [6] 10.4%

CC(C)OC(=O)C(C)Br (stereo not given)
inactive: [1] -0.1% | [2] -3.05% | [3] -8.35% | [4] 3% | [5] 3.1% | [6] 1.15%

COCC1OC(OC2C3=C(C(C)C)CCC3(C)/C=C3\C(CCC3(O)COC)C(C)C2O)C(O)C2OC3OC12OC3(C)C1CO1 (stereo not given)
inactive: [1] 28.1% | [2] 7.75% | [3] 21% | [4] 35.2% | [5] 31.6% | [6] -78%

O=C(NCCc1ccc([N+](=O)[O-])cc1)c1ccc(S(=O)(=O)F)cc1
inactive: [1] 1.9% | [2] 12.7% | [3] 6.5% | [4] 3% | [5] 19.4% | [6] 8.05%

From PubChem BioAssay (NCI)
